Screens (PubChem BioAssay)
Rows were chosen to be rich in hits. Some 7.6% of all compounds tested hit in one or more screens of this group.
HCV NS3h FP – HCV NS3 helicase inhibitors, primary screen, biochemical, fluorescence polarization, ChemBridge library; Hepatitis C virus NS3 helicase; NS3h Cy5-dT15 DNA binding; inhibition, % at 100 µM; 16,000 tested, 1.6% active; AID 687043, 2013;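 active means inhibition above the average over every tested compound plus 3 SD, cut at about 40% in these data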
Cy5 interf NS3h – Cy5 fluorescence quenchers or enhancers, artefact control for HCV NS3 helicase inhibitor project, biochemical, ChemBridge library, Cy5 readout; 16,000 tested, 6% active; fluorescence interference ratio at 100 µM; Cy5-dT15 DNA with NS3h, fluorescence interference; actives lie on both sides; signal over control mean, under 1 quenches;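 active means compound fluorescence over control fluorescence at most 0.8, a quencher, or at least a set upper limit, an enhancer; inactive means ratio between 0.8 and the set upper limit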
Active calls of the source: *.

For O=C(CSc1nc2ccccc2[nH]1)Nc1cc(Cl)ccc1Cl the results were HCV NS3h FP 12 and Cy5 interf NS3h 1.
O=[N+]([O-])c1ccc(N2CCNCC2)cc1Sc1cccc2cccnc12 was read as HCV NS3h FP 2 and Cy5 interf NS3h 0.75*.
For COc1cc(OC)c(OC)cc1CN1CCN(S(C)(=O)=O)CC1 the results were HCV NS3h FP -16 and Cy5 interf NS3h 1.
For CC(=O)Nc1ccc(C(=O)Nc2ccc([N+](=O)[O-])cc2)cc1 the results were HCV NS3h FP -4 and Cy5 interf NS3h 0.74*.
`COc1ccc(NC(=O)c2ccc(-c3ccccc3)cc2)cc1` gave HCV NS3h FP 15 and Cy5 interf NS3h 0.9.
`CC1CC(C)CN(C(=O)c2ccc(Cl)cc2)C1` (stereo not drawn) gave HCV NS3h FP -5 and Cy5 interf NS3h 1.
For O=C(NC(NC(=S)Nc1cccc2ccccc12)C(Cl)(Cl)Cl)c1ccccc1 (stereo not drawn) the results were HCV NS3h FP 8 and Cy5 interf NS3h 0.9.
C/C(=N\NC(=O)c1ccc(CO)nc1)c1ccc(Br)cc1 was read as HCV NS3h FP -2 and Cy5 interf NS3h 0.9.
CC12CC3(C)CC(C)(C1)CC(C(=O)NN)(C2)C3 was read as HCV NS3h FP 1 and Cy5 interf NS3h 1.
Cc1ccc(C2CC(C(F)(F)F)n3ncc(C(=O)N(Cc4ccccc4)Cc4ccccc4)c3N2)cc1 (stereo not drawn) was read as HCV NS3h FP 8 and Cy5 interf NS3h 0.94.
For Cc1c(Cl)cccc1NC(=O)C1c2ccccc2Oc2ccccc21 the results were HCV NS3h FP -3 and Cy5 interf NS3h 0.97.
`COCCOC(=O)c1c(C)oc2ccc(OCc3cccc(Cl)c3)cc12` gave HCV NS3h FP 9 and Cy5 interf NS3h 0.79*.
Screening COc1ccccc1N1C(=O)C(=Cc2cccn2C)C(=O)NC1=S returned HCV NS3h FP 44* and Cy5 interf NS3h 0.68*.
`COCCCN1C(=O)c2ccc3c4c(ccc(c24)C1=O)CC3` gave HCV NS3h FP 2 and Cy5 interf NS3h 0.95.
`COc1ccc(N2C(=O)/C(=C\c3ccccc3C)SC2=S)cc1` gave HCV NS3h FP 10 and Cy5 interf NS3h 1.2*.
Screening CC(C)CCNC(=O)c1cccc([N+](=O)[O-])c1 returned HCV NS3h FP 17 and Cy5 interf NS3h 1.
For NC1=NC(=O)/C(=C/c2cc(Br)ccc2OS(=O)(=O)c2ccc([N+](=O)[O-])cc2)S1 the results were HCV NS3h FP 4 and Cy5 interf NS3h 0.99.
For O=C1c2c(Cl)c(Cl)c(Cl)c(Cl)c2C(=O)N1c1ncccn1 the results were HCV NS3h FP 3 and Cy5 interf NS3h 0.65*.
COC(=O)c1cc(C(=O)Nc2ccccc2C(N)=O)cc([N+](=O)[O-])c1 was read as HCV NS3h FP 6 and Cy5 interf NS3h 0.96.
For COc1ccc(C/C(N)=N\OC(=O)c2cccc([N+](=O)[O-])c2)cc1 the results were HCV NS3h FP 10 and Cy5 interf NS3h 0.95.
Screening COc1ccccc1Cc1noc(COc2ccc(Cl)cc2)n1 returned HCV NS3h FP 16 and Cy5 interf NS3h 0.98.
Screening O=C(CN(c1cccc(Br)c1)S(=O)(=O)c1ccccc1)Nc1ccccc1Cl returned HCV NS3h FP 10 and Cy5 interf NS3h 0.98.
Screening COc1ccc(-c2nc(-c3ccc(O)cc3)[nH]c2-c2ccc(OC)cc2)cc1 returned HCV NS3h FP 7 and Cy5 interf NS3h 0.73*.
`CCN(CC)CCN1C(=O)c2ccccc2NC1c1ccc2c(c1)OCO2` (stereo not drawn) gave HCV NS3h FP 6 and Cy5 interf NS3h 1.
`Cc1ccc(C(=O)O/N=C(/N)c2ccc(Cl)cc2)cc1[N+](=O)[O-]` gave HCV NS3h FP -2 and Cy5 interf NS3h 0.96.
CCOC(=O)C1=C(C)N=c2s/c(=C\c3ccc(N(CC)CC)o3)c(=O)n2C1c1ccc(OC)c(OC)c1 (stereo not drawn) was read as HCV NS3h FP 12 and Cy5 interf NS3h 0.99.
`O=C(c1ccccc1)N1CCN(C(=O)c2nn3c(C(F)(F)F)cc(-c4cccs4)nc3c2Br)CC1` gave HCV NS3h FP 10 and Cy5 interf NS3h 0.71*.
`COc1ccccc1N1C(=O)NC(=O)C(=Cc2cc(OC)c(O)c([N+](=O)[O-])c2)C1=O` gave HCV NS3h FP 34 and Cy5 interf NS3h 0.87.
Screening O=C1/C(=C/c2ccccc2Cl)SC(=S)N1c1ccc(O)cc1 returned HCV NS3h FP 7 and Cy5 interf NS3h 0.99.
For COCCN1C(=O)/C(=C\c2ccc(-c3cccc([N+](=O)[O-])c3)o2)SC1=S the results were HCV NS3h FP 5 and Cy5 interf NS3h 1.1.
`O=S(=O)(c1cc(Cl)cc(Cl)c1O)c1cc(Cl)cc(Cl)c1O` gave HCV NS3h FP 25 and Cy5 interf NS3h 0.5*.
`O=C1NC(=O)N(c2ccc(Cl)cc2)C(=O)/C1=C\c1ccc(-c2ccc([N+](=O)[O-])cc2)o1` gave HCV NS3h FP 8 and Cy5 interf NS3h 1.
Cc1cc2c(c(=O)o1)C(c1ccc([N+](=O)[O-])cc1)C(C#N)=C(N)O2 (stereo not drawn) was read as HCV NS3h FP 2 and Cy5 interf NS3h 0.97.
For Clc1ccccc1Cc1noc(-c2ccc(Br)cc2)n1 the results were HCV NS3h FP -2 and Cy5 interf NS3h 1.1.
`CCSC1=C(C#N)C(c2ccc(O)cc2)C(C(=O)Nc2ccccc2)=C(C)N1` (stereo not drawn) gave HCV NS3h FP 6 and Cy5 interf NS3h 0.93.
O=C1c2cc(S(=O)(=O)NCCCO)ccc2-c2ccc(S(=O)(=O)NCCCO)cc21 was read as HCV NS3h FP -5 and Cy5 interf NS3h 0.63*.
`COc1ccc(C2CC(C(F)(F)F)n3ncc(C(=O)N4CCN(Cc5ccccc5)CC4)c3N2)cc1OC` (stereo not drawn) gave HCV NS3h FP 9 and Cy5 interf NS3h 0.61*.
For O=C(Nc1ccc2nn(-c3ccc(Cl)cc3)nc2c1)c1ccc([N+](=O)[O-])cc1 the results were HCV NS3h FP -14 and Cy5 interf NS3h 1.
`CCOC(=O)C1=C(C)NC(C)=C(C(=O)OC)C1c1ccco1` (stereo not drawn) gave HCV NS3h FP -3 and Cy5 interf NS3h 0.91.
For O=C1NC(=S)N(c2ccc(F)cc2)C(=O)C1=Cc1ccc([N+](=O)[O-])s1 the results were HCV NS3h FP 43* and Cy5 interf NS3h 0.88.
`CS(=O)(=O)N1CCN(Cc2ccccc2Br)CC1` gave HCV NS3h FP -2 and Cy5 interf NS3h 0.67*.
`CCCC1=NN(C(=O)c2ccc(Br)cc2)C(O)(C(F)(F)F)C1` (stereo not drawn) gave HCV NS3h FP 3 and Cy5 interf NS3h 0.96.
Ic1cccc(/C=N\n2cnnc2)c1 was read as HCV NS3h FP 0 and Cy5 interf NS3h 1.
Screening Cc1ccc2nc(/C(C#N)=C/c3ccc(-c4ccc(Cl)cc4)o3)[nH]c2c1 returned HCV NS3h FP -51 and Cy5 interf NS3h 0.77*.
For CC1CCN(CCCCOc2c(Cl)cccc2Cl)CC1 the results were HCV NS3h FP -7 and Cy5 interf NS3h 0.79*.
For O=C(c1cc(Cl)ccc1Cl)N1CCN(c2ccccc2)CC1 the results were HCV NS3h FP 5 and Cy5 interf NS3h 0.61*.
For COc1cccc(-n2c(/C=C/c3c(C)n(C)c4ccccc34)nc3ccccc3c2=O)c1 the results were HCV NS3h FP -7 and Cy5 interf NS3h 0.95.
For O=C(CN(c1cccc([N+](=O)[O-])c1)S(=O)(=O)c1ccccc1)NCCSc1ccc(Cl)cc1 the results were HCV NS3h FP 24 and Cy5 interf NS3h 0.72*.
For CS(=O)(=O)N1CCN(Cc2ccccc2C(F)(F)F)CC1 the results were HCV NS3h FP 5 and Cy5 interf NS3h 0.55*.
